In PubChem BioAssay (NCATS):
Inconclusive results are not listed. Values without a mark were called inactive. Activity calls are given as the source filed them. The call rests on the fitted dose curve; in most records, active means well fitted inhibition curve with a large enough effect; inconclusive means small, poorly fitted or top-dose-only effect; inactive means flat fitted curve, though single readings scatter.

These compounds were tested against Phospholipid hydroperoxide glutathione peroxidase GPX4 (Homo sapiens) (UniProt P36969) (assay: Primary qHTS Assay for Inhibitors of Recombinant Selenoprotein Glutathione Peroxidase 4 (GPX4) (AID 1845192; further: nearly all actives have a fitted effect of over 65% in size)). Details: recombinant GPX4, GR-coupled NADPH fluorescence, 15 min; series mostly up to 50 µM; activity change, negative = inhibition: at the top concentration.
Chain of Phospholipid hydroperoxide glutathione peroxidase GPX4 (Homo sapiens) (P36969 whole entry, looked up): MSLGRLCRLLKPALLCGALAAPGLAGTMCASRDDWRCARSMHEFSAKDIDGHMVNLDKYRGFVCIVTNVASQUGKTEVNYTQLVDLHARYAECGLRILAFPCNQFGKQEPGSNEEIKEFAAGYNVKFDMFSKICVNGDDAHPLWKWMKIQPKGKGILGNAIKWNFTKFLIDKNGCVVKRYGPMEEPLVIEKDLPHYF
Method in brief: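 NADPH consumption followed by fluorescence at 340/450 nm, t=0 and after 15 min at room temperature. Reaction started with cumene hydroperoxide (0.5 mM final) after 30 min compound–GPX4 preincubation; final 200 nM GPX4, 100 nM GR, 1 mM GSH, 0.5 mM NADPH.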
On the % scale 0 is the no-effect control and ±100 the full control effect.

SMILES	activity change, negative = inhibition	Potency	outcome
Cc1ccc(F)cc1S(=O)(=O)N[C@@H]1CCN(Cc2ccc(OC(C)C)cc2)C1	8.33%	–	–
O=c1[nH]c2ccccc2n1CCN1CCN(c2cccc(C(F)(F)F)c2)CC1	–	inactive	–
CC(C)n1nc(C#Cc2ccccc2)c2c(N)ncnc21	-12.2%	–	–
CC(CCC1(O)OC2CC3C4CC=C5CC(O[C@@H]6O[C@H](CO)[C@@H](O[C@@H]7O[C@@H](C)[C@H](O)[C@@H](O)[C@H]7O)[C@H](O)[C@H]6O[C@@H]6O[C@@H](C)[C@H](O)[C@@H](O)[C@H]6O)CCC5(C)C4CCC3(C)C2C1C)CO[C@@H]1O[C@H](CO)[C@@H](O)[C@H](O)[C@H]1O (some centres undefined)	-10.2% [at 15.3 µM]	–	–
O=C(Nc1cccnn1)N1CCN(c2nccc(-c3ccc(F)c(F)c3)n2)CC1	4.31% [at 100 µM]	–	–
C[C@H](Nc1cc2c(-c3ccc4c(c3)OCO4)noc2cn1)c1ccccc1	9.95%	–	–
C=C1CCCC2(C)CCC(C(C)(C)OC3OC(C)C(O)C(O)C3OC(=O)/C(C)=C\C)CC12 (centres undefined)	-29.9% [at 27.8 µM]	–	–
CC(C)c1cc(-c2ccc(F)c3ccccc23)nc(N)n1	1.95%	–	–
C=C1C(=O)OC2C1CCC1(C)C(O)CCC(=C)C21 (centres undefined)	-0.384%	–	–
C/C=C(/C)C(=O)OC1C=C2C3C(C)C(C)C(OC(=O)C(C)C(C)O)CC3(C)CCC2(C)C2(C)CC(OC(C)=O)C3C(C)(C)C(O)C(=O)CC3(C)C12 (centres undefined)	-6.92% [at 15.3 µM]	–	–
C=C1C(=O)O[C@@H]2C(OC(=O)/C(C)=C\C)/C(C)=C\C(=O)/C=C(\C)C[C@H](O)[C@@H]12 (some centres undefined)	-0.127% [at 27.8 µM]	–	–
OC(CC1c2ccccc2-c2cncn21)C1CCCCC1 (centres undefined)	-3.27%	–	–
CCC(C)C(=O)O[C@H]1[C@H](O)[C@@]2(COC(C)=O)C(CC1(C)C)C1=CCC3[C@@]4(C)CC[C@H](O[C@@H]5O[C@H](C(=O)O)[C@@H](O)[C@H](O)[C@H]5O)[C@@](C)(CO)C4CC[C@@]3(C)[C@]1(C)C[C@@H]2O (some centres undefined)	-4.69% [at 15.3 µM]	–	–
Nc1ncnc2c1c(-c1ccc(Cl)cc1)nn2-c1cccc(-c2cnnn2Cc2cccc(-c3ccccc3)c2)c1	–	–	inactive
CCC[C@H](N[C@H]1CCc2cc(F)cc(F)c2C1)C(=O)Nc1cn(C(C)(C)CNCC(C)(C)C)cn1	–	inactive	–
CC(C)(C)C1CCN(C(=O)n2ncc(C(O)(c3ccccc3)c3ccccc3)n2)CC1	-10.7%	–	–
C/C=C/C=C/C=C/C(=O)O[C@@H]1C=C2COC(=O)[C@]2(O)[C@@]2(C)CCCC(C)(C)[C@H]12	-5.1% [at 27.8 µM]	–	–
C=CCc1ccc(OC(C)Cc2ccc(OC)c(OC)c2)c(OC)c1 (centres undefined)	-17.8% [at 27.8 µM]	–	–
C=C(COC(=O)C(O)C(O)CN)C12OC1C1(C)C(=CC2=O)C(O)C(O)CC1C (centres undefined)	-10.5% [at 27.8 µM]	–	–
COC1CC(O[C@H]2CC[C@]3(C)C4CC[C@@]5(C)C(=O)[C@]4(CC[C@@H]3C2)CC[C@@H]5C2=CC(=O)OC2)OC(C)C1OC1OC(COC2OC(CO)C(O)C(O)C2O)C(O)C(O)C1O (some centres undefined)	3.7% [at 15.3 µM]	–	–
COC1CC(=O)C23C(=O)NC(Cc4c[nH]c5ccccc45)C2C(C)C2(C)OC2C3/C=C/CC(C)CC1O (centres undefined)	-15.2% [at 27.8 µM]	–	–
Cc1ccc(C)c(NC(=O)[C@@H]2CCCN2S(=O)(=O)c2cccc3cccnc23)c1	-3%	–	–
Fc1ccc(-c2nc(-c3ccccc3F)[nH]c2-c2ccncc2)cc1	-9.83%	–	–
CC(C)(Cc1ccccc1)NCC(O)c1ccc(O)c(NS(C)(=O)=O)c1 (centres undefined)	-6.52%	–	–
COc1cc(NC(=O)c2cc(C3CC3)on2)c(OC)cc1Cl	19.3%	–	–
C=C(C)C(=O)O[C@H]1[C@H]2C(=C)C(=O)O[C@@H]2/C=C(\CO)CC/C=C(/C=O)[C@@H]1O	3.94% [at 27.8 µM]	–	–
CC(C)n1c(=O)c(C(=O)NC2CC3CCC(C2)N3C[C@@H](O)CN(C)S(C)(=O)=O)cc2ccccc21 (some centres undefined)	-6.37%	–	–
O=C(Nc1ccc(CN2CCOCC2)cc1)c1ccc(-c2cccc(Cl)c2)o1	-12.1%	–	–
Cc1ccc(OC[C@H](O)[C@H](C)NC(C)C)c2c1CCC2	-0.575%	–	–
